Data published in PubChem BioAssay (EPA / NIEHS).
Where “and” joins values, the source holds several entries; their conditions need not be identical. Equal values may be shown once. Records with an inconclusive call do not appear. Calls of active or inactive are those of the source. The calls were made as follows, unless noted: active = hit-call score of the fitted dose curve at least 0.9, where 1 is the maximum; inconclusive = response in the unintended direction; inactive = score below 0.9.

What was measured:
[1] = target: human Peroxisome Proliferator-activated Receptor delta (PPARd), PPARD (gene 5467) (UniProt Q03181); assay: ATG_PPARd_TRANS: Attagene TRANS-FACTORIAL HepG2 Assay for human Peroxisome Proliferator-activated Receptor delta (PPARd) (AID 2283002)
Outline: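 Read-out is induced reporter mRNA, quantified by RT-PCR with fluorescent labelling and capillary electrophoresis after 24 h dosing. Cells are HepG2 transiently carrying multiple GAL4-UAS reporter units driven by exogenous NR-GAL4 chimeras; DMSO serves as baseline.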

[2] = target: Peroxisome proliferator-activated receptor gamma (Homo sapiens) (UniProt P37231); assay: ATG_PPARg_TRANS: Attagene TRANS-FACTORIAL HepG2 Assay for human Peroxisome Proliferator-activated Receptor-gamma (PPARg) (AID 2283007)
Outline: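 Human hepatoma HepG2, transient MRTU transfection, 24 h treatment. mRNA reporter signal by RT-PCR plus capillary electrophoresis, fluorescence detection; fitted for increase over DMSO negative control.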

[3] = target: Nuclear receptor subfamily 1 group I member 2 (Homo sapiens) (UniProt O75469); assay: ATG_PXR_TRANS: Attagene TRANS-FACTORIAL HepG2 Assay for human Pregnane X Receptor (PXR) (AID 2283008)
Outline: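 Read-out is fluorescence of labelled reporter cDNA fragments separated by capillary electrophoresis after RT-PCR and HpaI digestion. Source: HepG2 cells carrying PXR-GAL4/UAS reporter constructs, treated 24 h; activity fitted upward relative to DMSO.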

[4] = target: Retinoic acid receptor RXR-alpha (Homo sapiens) (UniProt P19793); assay: ATG_RXRa_TRANS: Attagene TRANS-FACTORIAL HepG2 Assay for human Retinoid X Receptor alpha (RXRa) (AID 2283012)
Outline: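 Cells (HepG2) carried transiently transfected GAL4-responsive reporter units. Following a 24 h chemical incubation, reporter mRNA induction was read via RT-PCR fragment analysis; DMSO served as negative control and baseline.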

[5] = target: human RAR-related Orphan Receptor gamma (RORg), RORC (gene 6097) (UniProt P51449); assay: ATG_RORg_TRANS: Attagene TRANS-FACTORIAL HepG2 Assay for human RAR-related Orphan Receptor gamma (RORg) (AID 2283011)
Outline: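 Reporter transcripts from a transfected RORg-GAL4 chimera in HepG2 cells were quantified 24 h after dosing by RT-PCR, 6-FAM labelling, HpaI digestion and capillary electrophoresis; increases over DMSO baseline were fitted.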

[6] = target: human Thyroid Receptor alpha (THRa1), THRA (gene 7067) (UniProt P10827); assay: ATG_THRa1_TRANS: Attagene TRANS-FACTORIAL HepG2 Assay for human Thyroid Receptor alpha (THRa1) (AID 2283014)
Outline: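 Transcripts from GAL4-UAS-driven reporters, measured after 24 h compound exposure by RT-PCR plus capillary electrophoresis of 6-FAM-labeled fragments, were fitted for gain of signal relative to DMSO. Cells: transiently transfected HepG2 expressing NR-Gal4 chimeras.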

[7] = target: Retinoic acid receptor alpha (Homo sapiens) (UniProt P10276); assay: ATG_RARa_TRANS: Attagene TRANS-FACTORIAL HepG2 Assay for human Retinoic Acid Receptor alpha (RARa) (AID 2283005)
Outline: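 Reporter transcripts, measured by RT-PCR with fluorescent labeling and capillary electrophoresis after 24 h dosing, reflect activity of an exogenous human RARa–GAL4 fusion in transiently transfected HepG2. Fitted for increase relative to DMSO.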

[8] = target: human RAR-related Orphan Receptor beta (RORb), RORB (gene 6096) (UniProt Q92753); assay: ATG_RORb_TRANS: Attagene TRANS-FACTORIAL HepG2 Assay for human RAR-related Orphan Receptor beta (RORb) (AID 2283010)
Outline: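 In this TRANS-format test, human HepG2 cells express chimeric NR-Gal4 fusion proteins driving GAL4-UAS reporters. After 24 h dosing, reporter transcripts are measured by fluorescent RT-PCR/capillary electrophoresis, with DMSO as negative control.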

[9] = target: human Retinoid X Receptor beta (RXRb), RXRB (gene 6257) (UniProt P28702); assay: ATG_RXRb_TRANS: Attagene TRANS-FACTORIAL HepG2 Assay for human Retinoid X Receptor beta (RXRb) (AID 2283013)
Outline: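 Multiplexed TRANS reporter assay in HepG2; 24 h dosing; reporter mRNA by RT-PCR/CE fluorescence; gain-of-signal relative to DMSO.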

[10] = read-out: Intercellular Adhesion Molecule 1 (ICAM1), ICAM1 (gene 3383); assay: BSK_3C_ICAM1: BioMAP Diversity Plus: 3C Assay for Intercellular Adhesion Molecule 1 (ICAM1) Biomarker Activity (AID 2283003; active = hit-call score of the fitted dose curve at least 0.9, where 1 is the maximum; inactive = score below 0.9); conditions: primary human endothelial cells (HUVEC); actives raise or lower the signal
Outline: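 Human vascular endothelial primary cells, 3C conditions, 24 h treatment. ICAM-1 by ELISA.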

[11] = BSK_3C_Proliferation: Cell Proliferation Assessment in the BioMAP Diversity Plus: 3C Assay (AID 2283006; active = hit-call score of the fitted dose curve at least 0.9, where 1 is the maximum; inactive = score below 0.9;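 as to AC50: potency may reflect either rise or fall in cell number versus DMSO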); conditions: primary human endothelial cells (HUVEC)
Outline: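 Proliferation of human vascular endothelial primary cells after 48 h dosing, quantified as SRB-stained protein at 560 nm relative to DMSO.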

[12] = read-out: E-selectin (Homo sapiens) (UniProt P16581); assay: BSK_3C_Eselectin: BioMAP Diversity Plus: 3C Assay for Eselectin Biomarker Activity (AID 2283015; active = hit-call score of the fitted dose curve at least 0.9, where 1 is the maximum; inactive = score below 0.9); conditions: primary human endothelial cells (HUVEC); actives raise or lower the signal
Outline: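 E-selectin ELISA readout, fitted bidirectionally relative to DMSO, taken 24 h post-dosing in HUVEC cultures of the 3C system. Overt cytotoxicity tracked with sulforhodamine B staining of parallel wells.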

[13] = read-out: Interleukin-1 alpha (IL1a), IL1A (gene 3552); assay: BSK_BE3C_IL1a: BioMAP Diversity Plus: BE3C Assay for Interleukin-1 alpha (IL1a) Biomarker Activity (AID 2283016; active = hit-call score of the fitted dose curve at least 0.9, where 1 is the maximum; inactive = score below 0.9); conditions: primary human bronchial epithelial cells; actives raise or lower the signal
Outline: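 Cultures of primary human bronchial epithelial cells receive test chemical. After 24 h, IL-1a is quantified by ELISA, while parallel wells are fixed in TCA and SRB-stained for total protein. Changes in either direction are fitted relative to DMSO.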

[14] = read-out: Monocyte Chemoattractant Protein-1 (MCP1), CCL2 (gene 6347); assay: BSK_3C_MCP1: BioMAP Diversity Plus: 3C Assay for Monocyte Chemoattractant Protein-1 (MCP1) Biomarker Activity (AID 2283017; active = hit-call score of the fitted dose curve at least 0.9, where 1 is the maximum; inactive = score below 0.9); conditions: primary human endothelial cells (HUVEC); actives raise or lower the signal
Outline: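 MCP-1 was measured by ELISA 24 h after dosing in primary HUVEC 3C cultures and fitted in both directions relative to DMSO; cytotoxicity was checked by SRB total-protein staining in parallel wells.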

[15] = read-out: Monocyte Chemoattractant Protein-1 (MCP1), CCL2 (gene 6347); assay: BSK_4H_MCP1: BioMAP Diversity Plus: 4H Assay for Monocyte Chemoattractant Protein-1 (MCP1) Biomarker Activity (AID 2283018; active = hit-call score of the fitted dose curve at least 0.9, where 1 is the maximum; inactive = score below 0.9); conditions: primary human endothelial cells (HUVEC); actives raise or lower the signal
Outline: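 Readout: MCP-1 ELISA on compound-treated HUVEC, sampled 24 h post-dosing. Baseline and negative control DMSO; bidirectional fit. Overt toxicity checked alongside by sulforhodamine B protein staining at time of biomarker measurement.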

[16] = read-out: Human Leukocyte Antigen - DR isotype (HLADR), HLA-DRA (gene 3122); assay: BSK_3C_HLADR: BioMAP Diversity Plus: 3C Assay for Human Leukocyte Antigen - DR isotype (HLADR) Biomarker Activity (AID 2283019; active = hit-call score of the fitted dose curve at least 0.9, where 1 is the maximum; inactive = score below 0.9); conditions: primary human endothelial cells (HUVEC); actives raise or lower the signal
Outline: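 Bidirectional fitting against DMSO was applied to the HLA-DR ELISA signal from human umbilical vein endothelial cells, 24 h post-dose. Cytotoxicity came from parallel SRB total-protein staining; 3C proliferation was counted by SRB at 48 h.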

[17] = read-out: Interleukin-8 (IL8), CXCL8 (gene 3576); assay: BSK_3C_IL8: BioMAP Diversity Plus: 3C Assay for Interleukin-8 (IL8) Biomarker Activity (AID 2283020; active = hit-call score of the fitted dose curve at least 0.9, where 1 is the maximum; inactive = score below 0.9); conditions: primary human endothelial cells (HUVEC); actives raise or lower the signal
Outline: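 Human vascular endothelial cells (umbilical vein) in the 3C system; IL-8 level detected by ELISA at 24 h post-dose, with DMSO as baseline.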

[18] = target: human Retinoic Acid Receptor beta (RARb), RARB (gene 5915) (UniProt P10826); assay: ATG_RARb_TRANS: Attagene TRANS-FACTORIAL HepG2 Assay for human Retinoic Acid Receptor beta (AID 2283004)
Outline: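 Induction of reporter mRNA from a chimeric RARb-Gal4 construct was measured by RT-PCR, FAM labelling, HpaI digestion and capillary electrophoresis. Measurements followed 24 h compound treatment of transiently transfected human HepG2 liver cells, with DMSO as baseline.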

[19] = target: human Retinoic Acid Receptor gamma (RARg), RARG (gene 5916) (UniProt P13631); assay: ATG_RARg_TRANS: Attagene TRANS-FACTORIAL HepG2 Assay for human Retinoic Acid Receptor gamma (RARg) (AID 2283009)
Outline: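 HepG2, RARg-GAL4 TRANS system, 24 h exposure; reporter mRNA by RT-PCR + CE fluorescence; increase over DMSO.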

Measured: AC50

Retinoic acid receptor alpha (Homo sapiens), sequence (P10276 whole entry, looked up, the tested form may be a part): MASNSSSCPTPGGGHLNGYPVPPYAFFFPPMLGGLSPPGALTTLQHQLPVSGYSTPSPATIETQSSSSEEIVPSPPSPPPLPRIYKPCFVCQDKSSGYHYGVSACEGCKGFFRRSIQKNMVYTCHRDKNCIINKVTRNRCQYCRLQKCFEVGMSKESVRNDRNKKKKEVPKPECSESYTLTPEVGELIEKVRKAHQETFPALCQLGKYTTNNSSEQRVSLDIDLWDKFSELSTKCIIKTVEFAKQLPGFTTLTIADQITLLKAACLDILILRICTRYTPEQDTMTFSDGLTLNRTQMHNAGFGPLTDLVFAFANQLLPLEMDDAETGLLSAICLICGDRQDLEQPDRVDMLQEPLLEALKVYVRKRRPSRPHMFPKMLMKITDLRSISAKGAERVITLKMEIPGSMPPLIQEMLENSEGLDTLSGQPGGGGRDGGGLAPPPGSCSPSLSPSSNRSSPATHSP
Retinoic acid receptor RXR-alpha (Homo sapiens), sequence (P19793 whole entry, looked up, the tested form may be a part): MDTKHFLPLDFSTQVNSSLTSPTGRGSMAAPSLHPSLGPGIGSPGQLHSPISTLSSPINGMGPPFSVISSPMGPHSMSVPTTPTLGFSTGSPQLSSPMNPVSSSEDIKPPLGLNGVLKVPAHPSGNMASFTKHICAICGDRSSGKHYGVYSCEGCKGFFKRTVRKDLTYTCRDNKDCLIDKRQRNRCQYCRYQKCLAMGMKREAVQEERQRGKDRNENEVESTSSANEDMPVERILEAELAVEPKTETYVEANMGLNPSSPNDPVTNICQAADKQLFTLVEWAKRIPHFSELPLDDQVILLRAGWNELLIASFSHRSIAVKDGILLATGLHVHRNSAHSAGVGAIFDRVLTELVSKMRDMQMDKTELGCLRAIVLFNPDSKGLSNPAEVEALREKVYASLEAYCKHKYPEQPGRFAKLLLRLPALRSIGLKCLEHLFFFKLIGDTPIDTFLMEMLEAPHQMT
human RAR-related Orphan Receptor gamma (RORg), RORC (gene 6097), sequence (P51449 whole entry, looked up, the tested form may be a part): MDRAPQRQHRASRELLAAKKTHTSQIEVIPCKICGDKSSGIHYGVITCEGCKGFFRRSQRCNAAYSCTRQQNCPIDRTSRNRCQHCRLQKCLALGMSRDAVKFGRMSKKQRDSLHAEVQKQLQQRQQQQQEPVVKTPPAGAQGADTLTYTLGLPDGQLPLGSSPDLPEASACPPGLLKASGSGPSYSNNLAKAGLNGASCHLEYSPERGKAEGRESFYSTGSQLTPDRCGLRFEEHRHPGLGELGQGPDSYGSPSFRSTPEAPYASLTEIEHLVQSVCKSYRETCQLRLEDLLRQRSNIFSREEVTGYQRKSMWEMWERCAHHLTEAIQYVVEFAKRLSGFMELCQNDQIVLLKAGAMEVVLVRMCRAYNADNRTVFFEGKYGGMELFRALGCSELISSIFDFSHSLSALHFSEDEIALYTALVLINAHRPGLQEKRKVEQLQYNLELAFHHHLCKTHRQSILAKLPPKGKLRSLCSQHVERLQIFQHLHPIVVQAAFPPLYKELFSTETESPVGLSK
human Peroxisome Proliferator-activated Receptor delta (PPARd), PPARD (gene 5467), sequence (Q03181 whole entry, looked up, the tested form may be a part): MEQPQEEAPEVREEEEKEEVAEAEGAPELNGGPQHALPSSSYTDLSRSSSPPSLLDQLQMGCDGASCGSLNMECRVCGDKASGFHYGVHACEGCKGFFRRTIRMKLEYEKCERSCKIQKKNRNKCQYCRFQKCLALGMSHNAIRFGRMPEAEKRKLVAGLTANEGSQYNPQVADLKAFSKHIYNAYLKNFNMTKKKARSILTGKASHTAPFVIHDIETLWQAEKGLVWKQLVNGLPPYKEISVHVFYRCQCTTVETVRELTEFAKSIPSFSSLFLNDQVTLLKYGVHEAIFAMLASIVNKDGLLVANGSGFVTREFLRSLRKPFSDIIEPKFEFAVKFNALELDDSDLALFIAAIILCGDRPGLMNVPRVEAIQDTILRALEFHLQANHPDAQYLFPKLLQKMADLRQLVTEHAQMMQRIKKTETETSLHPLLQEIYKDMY
Peroxisome proliferator-activated receptor gamma (Homo sapiens), sequence (P37231 whole entry, looked up): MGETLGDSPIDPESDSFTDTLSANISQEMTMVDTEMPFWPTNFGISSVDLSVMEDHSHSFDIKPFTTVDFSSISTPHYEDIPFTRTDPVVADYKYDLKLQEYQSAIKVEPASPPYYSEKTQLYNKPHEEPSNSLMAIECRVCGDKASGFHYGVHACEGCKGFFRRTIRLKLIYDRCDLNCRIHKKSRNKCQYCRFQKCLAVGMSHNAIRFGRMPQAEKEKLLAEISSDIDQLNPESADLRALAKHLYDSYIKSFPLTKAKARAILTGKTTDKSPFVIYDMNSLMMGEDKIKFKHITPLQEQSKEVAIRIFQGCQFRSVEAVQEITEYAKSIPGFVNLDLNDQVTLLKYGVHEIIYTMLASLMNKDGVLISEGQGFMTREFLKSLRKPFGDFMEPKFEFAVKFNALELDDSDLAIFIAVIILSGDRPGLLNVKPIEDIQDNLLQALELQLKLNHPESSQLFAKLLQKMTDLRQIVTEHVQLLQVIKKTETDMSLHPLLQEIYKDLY
human RAR-related Orphan Receptor beta (RORb), RORB (gene 6096), sequence (Q92753 whole entry, looked up, the tested form may be a part): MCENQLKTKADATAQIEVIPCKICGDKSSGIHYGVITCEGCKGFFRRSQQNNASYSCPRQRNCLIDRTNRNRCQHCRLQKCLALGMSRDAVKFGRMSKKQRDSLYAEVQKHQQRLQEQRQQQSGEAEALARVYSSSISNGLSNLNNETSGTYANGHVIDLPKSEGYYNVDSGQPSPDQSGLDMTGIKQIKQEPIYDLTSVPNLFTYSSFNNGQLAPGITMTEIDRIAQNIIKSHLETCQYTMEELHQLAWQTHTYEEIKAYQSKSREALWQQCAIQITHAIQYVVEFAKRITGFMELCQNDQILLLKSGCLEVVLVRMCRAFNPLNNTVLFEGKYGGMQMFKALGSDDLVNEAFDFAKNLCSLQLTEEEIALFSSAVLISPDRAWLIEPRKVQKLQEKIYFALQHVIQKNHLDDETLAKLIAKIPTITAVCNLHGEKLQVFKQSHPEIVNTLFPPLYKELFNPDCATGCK
human Retinoic Acid Receptor beta (RARb), RARB (gene 5915), sequence (P10826 whole entry, looked up, the tested form may be a part): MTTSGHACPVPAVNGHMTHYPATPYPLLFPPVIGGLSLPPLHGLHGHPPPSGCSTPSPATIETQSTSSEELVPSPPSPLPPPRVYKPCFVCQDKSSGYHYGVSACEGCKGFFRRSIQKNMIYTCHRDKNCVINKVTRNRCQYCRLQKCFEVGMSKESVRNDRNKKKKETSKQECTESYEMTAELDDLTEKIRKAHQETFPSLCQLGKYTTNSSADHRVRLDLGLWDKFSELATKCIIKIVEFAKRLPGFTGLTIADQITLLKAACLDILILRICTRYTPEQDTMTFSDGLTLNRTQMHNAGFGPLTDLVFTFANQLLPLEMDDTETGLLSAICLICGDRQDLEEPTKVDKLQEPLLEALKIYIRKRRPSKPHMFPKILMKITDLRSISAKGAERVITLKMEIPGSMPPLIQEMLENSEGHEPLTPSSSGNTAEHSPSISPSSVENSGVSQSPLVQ
Nuclear receptor subfamily 1 group I member 2 (Homo sapiens), sequence (O75469 whole entry, looked up, the tested form may be a part): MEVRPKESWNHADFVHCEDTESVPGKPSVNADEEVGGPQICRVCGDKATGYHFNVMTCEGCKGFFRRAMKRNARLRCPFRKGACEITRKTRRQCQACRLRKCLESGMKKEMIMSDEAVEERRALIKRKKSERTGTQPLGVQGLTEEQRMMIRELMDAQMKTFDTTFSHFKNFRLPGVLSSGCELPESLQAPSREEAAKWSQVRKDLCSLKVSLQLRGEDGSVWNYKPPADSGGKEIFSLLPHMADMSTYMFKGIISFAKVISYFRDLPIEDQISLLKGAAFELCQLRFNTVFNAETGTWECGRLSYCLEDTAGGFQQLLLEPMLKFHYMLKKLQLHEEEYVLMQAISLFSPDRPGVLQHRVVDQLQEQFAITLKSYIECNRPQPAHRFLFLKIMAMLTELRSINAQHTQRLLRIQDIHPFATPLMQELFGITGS
human Thyroid Receptor alpha (THRa1), THRA (gene 7067), sequence (P10827 whole entry, looked up, the tested form may be a part): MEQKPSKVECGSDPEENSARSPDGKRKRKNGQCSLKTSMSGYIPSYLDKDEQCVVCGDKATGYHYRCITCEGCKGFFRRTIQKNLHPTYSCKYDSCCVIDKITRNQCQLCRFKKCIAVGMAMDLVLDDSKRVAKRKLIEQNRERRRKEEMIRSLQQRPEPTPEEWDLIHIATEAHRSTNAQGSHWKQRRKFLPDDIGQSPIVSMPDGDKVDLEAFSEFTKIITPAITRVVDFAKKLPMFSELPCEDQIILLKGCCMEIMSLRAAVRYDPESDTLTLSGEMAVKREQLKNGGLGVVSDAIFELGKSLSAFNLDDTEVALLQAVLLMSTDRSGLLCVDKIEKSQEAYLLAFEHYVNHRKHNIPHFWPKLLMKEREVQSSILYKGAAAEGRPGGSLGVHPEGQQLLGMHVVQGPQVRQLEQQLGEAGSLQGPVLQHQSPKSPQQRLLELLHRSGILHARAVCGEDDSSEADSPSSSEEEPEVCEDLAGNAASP
E-selectin (Homo sapiens), sequence (P16581 whole entry, looked up): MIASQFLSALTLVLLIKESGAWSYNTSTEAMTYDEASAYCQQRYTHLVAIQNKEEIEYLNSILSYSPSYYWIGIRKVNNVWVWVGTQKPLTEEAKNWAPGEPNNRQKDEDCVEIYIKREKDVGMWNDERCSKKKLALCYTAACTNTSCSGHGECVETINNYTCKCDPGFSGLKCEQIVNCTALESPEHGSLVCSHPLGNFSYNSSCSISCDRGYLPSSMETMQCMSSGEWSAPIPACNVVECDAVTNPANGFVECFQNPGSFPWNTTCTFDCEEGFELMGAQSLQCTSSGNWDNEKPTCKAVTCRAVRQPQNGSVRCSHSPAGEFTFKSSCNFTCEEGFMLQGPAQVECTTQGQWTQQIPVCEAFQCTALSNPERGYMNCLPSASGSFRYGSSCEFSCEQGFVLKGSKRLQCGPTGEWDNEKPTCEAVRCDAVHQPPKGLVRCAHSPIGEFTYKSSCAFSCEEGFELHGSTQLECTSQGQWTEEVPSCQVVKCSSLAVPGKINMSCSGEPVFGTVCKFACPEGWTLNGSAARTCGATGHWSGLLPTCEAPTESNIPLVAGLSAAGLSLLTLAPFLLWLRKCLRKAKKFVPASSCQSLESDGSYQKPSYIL

CC(CC=O)c1ccccc1 (centres undefined)
inactive: [1] | [4]
active: [2] 56.2 µM | [3] 5.22 µM

CC=C1CC2C=CC1C2 (centres undefined)
inactive: [1] | [5] | [4] | [6]
active: [2] 25.9 µM | [3] 7.51 µM

OC1CCCC1
inactive: [1] | [7] | [8] | [5] | [6]

Nc1ccc(-c2ccc(F)cc2)cc1
inactive: [1] | [2] | [3] | [5] | [4] | [6]

CCC(=O)Oc1ccc(/C(CC)=C(\CC)c2ccc(OC(=O)CC)cc2)cc1
inactive: [1] | [4]
active: [2] 18.5 µM | [3] 4.5 µM | [9] 2.92 µM

Cc1cc(C)c(C)cc1C
inactive: [1] | [2] | [9]

CC(C)(C)c1ccc(-c2ccc(C(C)(C)C)cc2)cc1
inactive: [1] | [3] | [8] | [4] | [6]

COc1ccc(NC(C)=O)cc1N
inactive: [1] | [6]

CCOC(=O)c1ccccc1C(=C1C=C(Br)C(=O)C(Br)=C1)c1cc(Br)c(O)c(Br)c1
active: [10] 21.1 µM and 21.2 µM | [11] 20.1 µM and 19.1 µM | [2] 3.1 µM | [12] 21 µM and 19.9 µM | [13] 4.38 µM and 4.46 µM | [14] 21.6 µM and 20.9 µM | [15] 15.5 µM and 13.5 µM | [16] 19.5 µM and 16 µM | [17] 20.2 µM and 21.7 µM
inactive: [3]

CCCCNc1ccc(NCCCC)c2c1C(=O)c1ccccc1C2=O
active: [15] 4.19 nM
not listed: [1] | [4] | [7] | [8] | [9] | [18] | [19]
inactive: all other assays above

c1c[nH]cn1
inactive: [18] | [7] | [2] | [3] | [8]

C=C(C)CCO
inactive: [18] | [7] | [3] | [19] | [8] | [5] | [4] | [6]

ON(Cc1ccccc1)Cc1ccccc1
inactive: [1] | [19] | [4] | [6]
active: [3] 17.2 µM

CC[C@H]1OC(=O)[C@H](C)[C@@H](O[C@H]2C[C@@](C)(OC)[C@@H](O)[C@H](C)O2)[C@H](C)[C@@H](O[C@@H]2O[C@H](C)C[C@H](N(C)C)[C@H]2O)[C@](C)(O)C[C@@H](C)C(=NOCOCCOC)[C@H](C)[C@@H](O)[C@]1(C)O
inactive: [18] | [7] | [3] | [5]

N[C@H]1C(O)O[C@H](CO)[C@H](O)[C@@H]1O (some centres undefined)
inactive: [1] | [4] | [6]

O=C1CCC(=O)N1Cl
inactive: [1] | [3] | [4] | [6]

CC1(C)S[C@@H]2[C@H](NC(=O)COc3ccccc3)C(=O)N2[C@H]1C(=O)O
inactive: [1] | [8]
